GalR3 antag = human GalR3 antagonism; O60755; HEK293 GalR3-CNG cAMP membrane potential fluorescence; galR3 body fused to GalR1 C-terminus; inhibition, % at 3 µM; actives 0.44% (n = 360,000); AID 651719;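 active means inhibition above the screen-wide average plus 3 SD, cut at about 13% in these data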;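 further: forskolin and galanin both at EC90 stimulate the cells; cAMP rise reported by CNG channel membrane potential dye signal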
NR5A2 inv ag = inverse agonists of human LRH-1 (NR5A2) | actives 0.13% (n = 360,000) | inhibition, % at 3.6 µM | HEK293T StAR-luciferase reporter, LRH-1 transfected, 24 h;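 active means inhibition above the mean inhibition of all tested compounds plus 3 SD, cut at about 73% in these data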
Target sequence (O00482 whole entry, looked up): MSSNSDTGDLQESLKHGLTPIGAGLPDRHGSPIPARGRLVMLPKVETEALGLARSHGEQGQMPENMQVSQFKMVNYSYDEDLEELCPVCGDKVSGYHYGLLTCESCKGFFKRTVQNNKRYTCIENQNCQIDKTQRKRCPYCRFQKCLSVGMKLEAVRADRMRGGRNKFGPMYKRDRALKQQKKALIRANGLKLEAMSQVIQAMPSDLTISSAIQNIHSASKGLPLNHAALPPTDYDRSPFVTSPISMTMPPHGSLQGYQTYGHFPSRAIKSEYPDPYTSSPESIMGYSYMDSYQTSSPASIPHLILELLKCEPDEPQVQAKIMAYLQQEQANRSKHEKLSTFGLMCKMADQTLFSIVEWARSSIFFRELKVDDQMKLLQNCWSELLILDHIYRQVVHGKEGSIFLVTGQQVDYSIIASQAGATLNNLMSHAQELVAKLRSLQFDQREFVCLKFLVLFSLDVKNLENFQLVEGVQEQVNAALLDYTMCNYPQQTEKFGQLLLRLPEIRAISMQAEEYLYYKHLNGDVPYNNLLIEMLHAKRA
SRC3 inh = inhibitors of human steroid receptor coactivator 3 (SRC3) | actives 0.17% (n = 360,000) | inhibition, % at 3.6 µM | HEK293 GAL4-SRC3 luciferase reporter, luminescence;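 active means inhibition above a per-campaign cutoff, the mean of all compounds plus 3 SD, cut at about 60% in these data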;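 further: higher means less SRC3-driven luciferase light from the GAL4 reporter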
COUP-TFII inh = blocks human COUP-TFII nuclear receptor. P24468. HEK293T NGFI-A luciferase reporter, luminescence. inhibition, % at 8.6 µM. actives 0.7% (n = 370,000). AID 686940;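 active means inhibition above a per-plate cutoff, mean inhibition of test wells between control levels plus 3 SD, cut at about 38% in these data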;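 further: cells cotransfected with COUP-TFII expression vector driving the NGFI-A reporter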
SRC2 inh = human SRC2 (NCOA2) inhibition. Q15596. HEK293 GAL4-SRC2 luciferase reporter, luminescence. inhibition, % at 9 µM. actives 0.17% (n = 370,000). AID 651957;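 active means inhibition above the mean inhibition of all tested compounds plus 3 SD, set per campaign, cut at about 52% in these data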
NCOA1 inh = human NCOA1 inhibition; HEK293 GAL4-SRC1 luciferase reporter, luminescence; Q15788; actives 0.12% (n = 360,000); inhibition, % at 3.6 µM; AID 588354;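 active means inhibition above the campaign mean plus 3 SD, with each screening campaign given its own cutoff, cut at about 60% in these data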
A number is an active result; . = inactive; / = no result given. This is a sample that favours compounds with a hit; in the whole collection about 1.1% have one here.

SMILES	GalR3 antag	NR5A2 inv ag	SRC3 inh	COUP-TFII inh	SRC2 inh	NCOA1 inh
O=c1[nH]cnc2c1nnn2C1OC(CO)C(O)C1O (stereo not drawn)	.	84.6	.	.	.	.
COc1cc([C@@H]2c3cc4c(cc3[C@H](O)[C@H]3COC(=O)[C@H]23)OCO4)cc(OC)c1OC	/	.	.	.	.	.
C=CC[C@@H](CC(=O)N[C@@H](CO)Cc1ccccc1)C(=O)N[C@H](COC(=O)[C@@H](CC=C)CC(=O)OC(C)(C)C)Cc1c[nH]c2ccccc12	.	.	.	.	.	.
CC(=NNc1nc2ccccc2o1)c1cc2ccccc2cn1	.	.	69.6	.	.	65.0
Cc1ccnc(NC(=O)CCCOc2cc(=O)n(C)c3ccccc23)c1	.	73.9	.	.	.	.
CCS(=O)(=O)c1nc(S(=O)(=O)c2ccc(C)cc2)c(NCCCN2CCCC2=O)s1	.	.	.	.	.	.
COc1ccc(Cl)cc1C(=O)CSc1nnnn1C1CCCC1	.	.	.	.	.	.
CC(/C=N/NC(=O)CSc1nnc(SCc2ccc(C)cc2)s1)=C\c1ccco1	/	/	/	.	.	/
C[C@@H](CN1CCC[C@H]1CN1C(N)=NC[C@@H]1Cc1ccccc1)N1C[C@@H](Cc2ccccc2)N(CCc2ccc(Cl)c(Cl)c2)C1=N	/	.	.	/	/	.
Nc1c(Cl)cc(-c2csc(N3CCCC3c3nc4cc(Cl)c(N5CCCCC5)cc4n3CCOCCO)n2)cc1Cl (stereo not drawn)	.	.	.	.	.	.
COc1cccc(-c2ccc3nnc(SCC(=O)N4CCCC4)n3n2)c1	.	.	.	.	.	.
NCCc1nnc(SCc2c(Cl)cccc2Cl)o1	.	.	.	.	.	.
Cc1cccc(NC(=O)CSc2ccc(-c3cccs3)nn2)c1C	.	.	.	.	.	.
Cc1cc(C(=O)N2CCN(c3ccccn3)CC2)no1	.	.	89	.	.	.
Oc1ccc(N=Nc2ccc3c(c2)OCCO3)c2cccnc12	.	.	.	.	52.4	.
CC(=O)Nc1ccc(NC(=O)c2csc([C@H]3C[C@H](O)[C@@H](CO)O3)n2)cc1	.	.	.	.	.	.
CCSc1nsc(NC(=O)Nc2cccc(OC)c2)n1	.	.	.	.	.	.
Cc1ccc(S(=O)(=O)C(C#N)=C2N(C)c3ccccc3N2C)cc1	.	.	.	.	.	.
Cn1nnnc1N=N/C(=N/Nc1ccccc1)c1ccccc1	.	.	81.3	.	.	76.3
CCn1c(C)nc2cc(-c3nc4n(n3)Cc3ccccc3-4)ccc21	/	94.8	85.9	/	/	90.7
COc1ccc(N=C(NN)c2ccc3ccccc3n2)cc1	.	77.3	.	74.7	62.7	.
O=C1Cc2c([nH]c3ccc([N+](=O)[O-])cc23)-c2ccccc2N1	.	.	73.2	37.5	.	.
Cc1ccc(NC(=O)CN(C)C(=O)c2cccc(S(=O)(=O)NCc3ccccc3)c2)cc1	.	.	.	.	.	.
CC1(C)N=C(N)N=C(N)N1c1cc(Cl)ccc1Cl	.	.	.	.	.	.
Nc1ncn([C@@H]2O[C@H](CO)[C@@H](O)[C@H]2O)c(=O)n1	.	74.7	78.5	.	.	65.5
SMILES	GalR3 antag	NR5A2 inv ag	SRC3 inh	COUP-TFII inh	SRC2 inh	NCOA1 inh
CCC(=O)NC(c1ccc(C)cc1)c1ccc2cccnc2c1O (stereo not drawn)	.	.	64.2	.	.	.
C/C(CC(=O)NC1C2CC3CC(C2)CC1C3)=N\NC(=O)Cc1cccs1 (stereo not drawn)	.	.	.	.	98.1	.
COC(=O)[C@]12C[C@H](CC(=O)NCCC(C)C)C(=O)N(Cc3cccc4ccccc34)C1=C[C@H](C(C)(C)C)O[C@@H]2C	/	/	/	.	.	/
CC(C)C(=O)NC(c1ccc(Cl)cc1Cl)c1ccc2cccnc2c1O (stereo not drawn)	.	83.5	.	.	.	.
CC1CN(S(=O)(=O)c2ccc(C(=O)NCCCn3ccnc3)cc2)CC(C)O1 (stereo not drawn)	.	.	.	.	.	62.3
COc1cc(C=NO)nc(-c2ccccn2)c1	.	84	86	.	.	79
CCCc1cc(=O)oc2c3c(cc(OCC(=O)NCc4ccccn4)c12)OC(C)(C)CC3	16.4	.	.	.	.	.
CN(C)S(=O)(=O)c1cccc(NC(=S)Nc2cccc3cnccc23)c1	.	.	.	43.5	.	.
Cc1cn([C@@H](CCCCNC(=O)OC(C)(C)C)C(=O)NCCCCCCCCCCC(=O)N2CCN(C(=O)OC(C)(C)C)CC2)nn1	/	.	63.5	/	/	.
C=C(NC(=O)C(=C)NC(=O)c1csc(C2=NC3c4csc(n4)C4NC(=O)c5csc(n5)C(C(C)(O)C(C)O)NC(=O)C5CSC(=N5)/C(=C/C)NC(=O)C(C(C)O)NC(=O)c5csc(n5)C3(CC2)NC(=O)C(C)NC(=O)C(=C)NC(=O)C(=C)NC(=O)C(C(C)C)NC2C=Cc3c(C(C)O)cc(nc3C2O)C(=O)OC4C)n1)C(N)=O (stereo not drawn)	.	.	.	42	.	.
CCN(CC)C(=O)Cn1c(C)c(/C=C/c2cc[n+](C)cc2)c2ccccc21	.	.	.	.	.	.
O=C(O)CCSc1nc2ccccc2s1	.	.	.	.	78	.
CC(=O)Nc1cccc(-c2cc(NC(C)=O)c3ncc(-c4ccc(F)cc4)n3c2)c1	.	.	.	.	54.1	.
Cn1c(=O)cc(OCCCC(=O)Nc2cc(Br)ccn2)c2ccccc21	/	/	/	.	/	/
CCc1c(C)nc2c(Br)cccc2c1SCCC#N	.	.	.	.	.	.
COc1cc(C=CC(=O)c2cc(OC)c(OC)c(OC)c2)cc(OC)c1OC	.	.	63.5	.	68.2	.
Cc1cc(C)n(-c2nc(SCCN3CCOCC3)c3c4c(sc3n2)CCCC4)n1	.	.	.	.	.	.
COc1ccc(C(CNC(=O)c2ccc(Cl)c(S(=O)(=O)N3CCCC3)c2)N2CCCC2)cc1 (stereo not drawn)	.	.	.	.	.	.
Cc1cc(C(=O)COc2cccnc2[N+](=O)[O-])c(C)n1-c1ccccc1	.	.	66.1	.	.	68.8
Cc1cccc(C(=O)NCCNC(=O)c2cccc(C)c2)c1	.	.	.	.	.	.
CCn1nc([N+](=O)[O-])c(C(C#N)c2nc3cc(C(F)(F)F)ccc3s2)c(Cl)c1=O (stereo not drawn)	.	.	62	.	.	.
Cn1c(/C=C/c2ccc(Cl)cc2Cl)c([N+](=O)[O-])c(=O)n(C)c1=O	.	.	75	.	.	.
COc1cccc(Nc2ncnc3sccc23)c1	.	.	.	.	.	.
N#Cc1ccc(CN2CCN(C(=O)c3cccc(S(=O)(=O)N4CCCCCC4)c3)CC2)cc1	.	.	.	.	.	.
O=C(NC(=O)c1c(Cl)cccc1Cl)Nc1ccc(Oc2cccnc2)nc1	.	.	.	.	.	.
Cc1cc(C)cc(-n2ncc3c2CCCC3NC(=O)CN2CCCC2=O)c1 (stereo not drawn)	.	.	.	.	.	.
O=C(Nc1ccccc1)C1=C(c2ccccc2)S(=O)(=O)CCS1(=O)=O	.	.	.	.	54.4	.
COc1cc([C@@H]2c3cc4c(cc3[C@@H](O[C@@H]3O[C@@H]5CO[C@@H](C)O[C@H]5[C@H](O)[C@H]3O)[C@H]3COC(=O)[C@H]23)OCO4)cc(OC)c1O	.	.	64.8	.	.	80.0
